About 1,000 (0.29%) of roughly 340,000 compounds were called active. No stated cut-off is given here; in the data, inconclusive means inhibition above about 29% without an active follow-up result; inactive means below that. The list is a sample of the results. Potency and affinity values are given separately.

In general, inhibition refers to the drop in the measured response relative to a control, in per cent.

For the experiment, the target named is Genome polyprotein (Dengue virus type 2 (strain 16681-PDK53)) (UniProt P29991). The experiment in a line: Dengue-2 NS5 methyltransferase inhibitors, primary screen, biochemical, confirmation dose response (AID 588689). The settings on record: Dengue-2 NS5 methyltransferase capping enzyme assay, at 25 µM, stronger effect = higher value.
Setting [1] is: measured here: pilot screen replicate inhibition.

As to `O=C(N/N=C/c1cccc(Cl)c1)C1CCCC1`, the inhibition is 0% (inactive). Consider `Cc1ccc(C(=O)Nc2ccccc2C(=O)O)cc1S(=O)(=O)Nc1ccccc1`, for which the inhibition is 3.97% (inactive). The same measure, in the same setting: the result for `CC(=O)Nc1cccc(C(=O)Nc2ccccc2C(=O)O)c1` reads 3.9% (inactive). Same read-out and setting: as for `O=C(Nc1ccccc1C(=O)O)c1cccc(F)c1`, the figure is 3.35% (inactive); as for `Cc1cccc(C(=O)Nc2ccc(O)cc2C(=O)O)c1`, 14.3% (inactive). With `Cc1ccc(C(=O)Nc2ccc(O)cc2C(=O)O)cc1`, the inhibition was -8.03% (inactive).

With `O=C(Nc1ccccc1C(=O)O)c1cccc(S(=O)(=O)Nc2ccc(Br)cc2)c1`, the inhibition was 22.4% (inactive). On the same count and under the same terms, the result for `O=C(Nc1ccccc1C(=O)Nc1ccccc1C(=O)O)c1ccccc1` reads 2.59% (inactive); that for `O=C(Nc1ccccc1C(=O)O)c1ccccc1`, -0.69% (inactive). For the molecule `Cc1cccc(N(CC(O)CN2CCOCC2)S(=O)(=O)c2ccccc2)c1` (configuration not stated), the inhibition was 0% (inactive). Regarding `Cc1cc(-c2ccccc2N)n[nH]1`, the inhibition was -5.29% (inactive). For the molecule `CCN(C(=O)COC(=O)c1ccccc1NCCO)c1cccc2ccccc12`, the inhibition was 6.52% (inactive). Same read-out and setting: as for `COc1ccc(NC(=O)c2ccc(-c3ccccc3C(F)(F)F)o2)cc1`, the figure is -7.03% (inactive); as for `COc1cc(C2c3cc4c(cc3OC(NCCc3ccccc3)C2C)OCO4)cc(OC)c1OC` (configuration not stated), -4.03% (inactive). `COc1ccc(S(N)(=O)=O)cc1C(=O)OCC(=O)Nc1sccc1C#N`: the inhibition was -21% (inactive). The same measure, in the same setting: as for `COc1ccccc1N(CC(=O)NCCSc1ccccc1)S(=O)(=O)c1ccccc1`, the figure is -5.79% (inactive).

As to `O=C(CSc1ncn[nH]1)N1N=C2/C(=C/c3ccco3)CCCC2C1c1ccco1` (configuration not stated), the inhibition is -4.57% (inactive). On to `Cc1ccccc1C(=O)Nc1nnc(SC(C)C)s1`, for which the inhibition is -3.88% (inactive). For `Cc1ccc(-n2nc3c(=O)n(CC(=O)NCCCc4ccccc4)nc(C)c3c2C)cc1`, the inhibition was -3.57% (inactive). Take `CC(C)(C)OC(=O)N1CCCC(C(=O)CC#N)C1` (configuration not stated): the inhibition was -13.4% (inactive). As for `CC1/C(=N/O)CC(c2ccccc2)NC1c1ccccc1` (configuration not stated), the inhibition is 3.42% (inactive). With `COCCNc1nc(NCc2ccccc2)c2cnn(C)c2n1`, the inhibition is -7.24% (inactive). For the molecule `CN(C)CCCN1CC(=O)N2[C@@H](Cc3c([nH]c4ccccc34)C2(C)C)C1=O`, the inhibition was 5.89% (inactive). Consider `COc1ccc(CCC(=O)Nc2sc(C(=O)N(C)C)c(C)c2C#N)cc1`, for which the inhibition is 2.58% (inactive). With `COc1ccc(Nc2ccc(C(=O)O)cc2[N+](=O)[O-])cc1`, the inhibition was 3.64% (inactive). Take `Cc1ccc(Nc2ccc(C(=O)O)cc2[N+](=O)[O-])cc1`: the inhibition is 17% (inactive). On the same count and under the same terms, as for `COc1ccc(C(C)=O)cc1COC(=O)CNC(=O)C1CCCCC1`, the figure is 10.9% (inactive); as for `Cc1cccc(-c2nnc(SCC3CNC(=O)O3)n2-c2ccc(Cl)cc2)c1` (configuration not stated), -12.5% (inactive).

Turning to `Cc1sc(NC(=O)C2C3CCC(C3)C2C(=O)O)c(C(N)=O)c1-c1ccc(C(C)(C)C)cc1` (configuration not stated), the inhibition was 7.13% (inactive).

Consider `Cc1sc(NC(=O)C2CCCCC2C(=O)O)c(C(N)=O)c1-c1ccccc1` (configuration not stated), for which the inhibition was -2.08% (inactive). Regarding `Cc1sc(NC(=O)C2C3C=CC(C3)C2C(=O)O)c(C(N)=O)c1-c1ccc(C(C)C)cc1` (configuration not stated), the inhibition was -5.14% (inactive). Same read-out and setting: as for `CC(C)=C1C2CCC1C(C(=O)Nc1sc(C)c(-c3ccc(C(C)C)cc3)c1C(N)=O)C2C(=O)O` (configuration not stated), the figure is 2.89% (inactive). Take `COc1ccc(NC(=O)CN2CCN(S(=O)(=O)N(C)C)CC2)cc1`: the inhibition is 2.61% (inactive). Besides, the inhibition under setting [1] amounted to 3.63%. Turning to `Cc1c(C(=O)c2ccc(Cl)c(Cl)c2)cnc2cc3c(cc12)OCO3`, the inhibition is 0.78% (inactive). In the case of `Nc1c(C(=O)O)sc2nc(-c3ccccc3)cc(-c3ccccc3)c12`, the inhibition was -27% (inactive). Same read-out and setting: as for `Nc1c(C(=O)O)sc2nc(-c3ccccc3)cc(-c3ccc(F)cc3)c12`, the figure is -4.6% (inactive); as for `CCOC(=O)CC1COc2ccccc2N1C(=O)c1cccc([N+](=O)[O-])c1` (configuration not stated), -0.68% (inactive); as for `CCOc1ccc(N2C(=O)CC(N(Cc3ccco3)C(=O)CCC(=O)O)C2=O)cc1` (configuration not stated), -7.79% (inactive). For the molecule `Cc1c(C(=O)OCC(=O)NC2CC2)oc2ccc(Br)cc12`, the inhibition was 4.33% (inactive).

Take `CNCc1ccccc1Sc1cccc(O)c1`: the inhibition is -3.83% (inactive). On to `CNCc1ccccc1Sc1cc(O)ccc1O`, for which the inhibition was -2.55% (inactive). Still for that read-out and setting: as for `Cc1cc(NC(=O)CSc2ccccn2)cc(NC(=O)CSc2ccccn2)c1`, the figure is -6.51% (inactive); as for `O=C(O)c1cccc(S(=O)(=O)Nc2ccc(-c3ccccc3)cc2)c1`, -3.98% (inactive); as for `O=C1c2ccccc2C(=O)c2cc(S(=O)(=O)Nc3ccccc3)ccc21`, -0.73% (inactive). Turning to `O=C(O)c1ccc(Cl)c(S(=O)(=O)Nc2ccccc2Cc2ccccc2)c1`, the inhibition was -0.83% (inactive). As to `O=C(O)c1ccc(Cl)c(S(=O)(=O)Nc2ccc(S(=O)(=O)N3CCCC3)cc2)c1`, the inhibition is -5.16% (inactive). For the molecule `O=C(O)c1ccc(NS(=O)(=O)c2cc(Cl)ccc2Cl)cc1`, the inhibition is -2.78% (inactive).

On to `O=C(O)c1cccc(NS(=O)(=O)c2ccc(Oc3ccc(S(=O)(=O)Nc4cccc(C(=O)O)c4)cc3)cc2)c1`, for which the inhibition was 13.8% (inactive). Same read-out and setting: the result for `O=C(O)c1ccc(F)c(S(=O)(=O)Nc2ccccc2Cl)c1` reads 4.09% (inactive); that for `O=C(O)c1cccc(NS(=O)(=O)c2ccc3c(c2)C(=O)c2ccccc2C3=O)c1`, 16.2% (inactive). Consider `CC1(C)C2CCC1(CS(=O)(=O)NCc1ccc(C(F)(F)F)cc1)C(=O)C2` (configuration not stated), for which the inhibition is -2.61% (inactive). Same read-out and setting: as for `CCOC(=O)N1CCN(Cc2nc3ccc([N+](=O)[O-])cc3c(=O)n2-c2ccc(OC)cc2OC)CC1`, the figure is -7.83% (inactive).

In the case of `Cc1ccc(C2(C)NC(=O)N(CC(=O)NNC(=O)c3cc(C)oc3C)C2=O)cc1` (configuration not stated), the inhibition is -2.16% (inactive). As to `CC1CC1C(=O)N(C)CC(=O)Nc1ccccc1Br` (configuration not stated), the inhibition was -5.16% (inactive). Same read-out and setting: as for `Cc1cc(C(=O)OC(C)C(=O)NC2CCCCC2)c(C)o1` (configuration not stated), the figure is 3.67% (inactive). With `O=C(NC1CC2CCCC(C1)N2CC(=O)N1CCCc2ccccc21)C1CCCCC1` (configuration not stated), the inhibition is -6.56% (inactive). The same measure, in the same setting: the result for `Cc1cccc(-n2cnc3sc(C)c(C)c3c2=O)c1` reads 3.09% (inactive); that for `O=C(O)c1ccc(COc2ccccc2/C=C2/NC(=O)N(c3cccc(Cl)c3)C2=O)cc1`, 6.55% (inactive); that for `O=C1NC(=S)N/C1=C\c1ccccc1OCc1ccc(C(=O)O)cc1`, -6.96% (inactive). The same measure, in the same setting: as for `C=CCc1cc(C=O)cc(OC)c1OCc1ccc(C(=O)O)cc1`, the figure is -5.83% (inactive); as for `COC(=O)c1ccc(COc2ccc(/C=N/Nc3cccc(C(=O)O)c3)cc2)cc1`, 8.5% (inactive).

As to `COC(=O)c1ccc(COc2ccccc2/C=N/NS(=O)(=O)c2ccccc2)cc1`, the inhibition was -8.06% (inactive). The same measure, in the same setting: the result for `O=C(O)c1ccc(COc2ccc(CO)cc2Cl)cc1` reads -1.37% (inactive); that for `COc1cc(/C=C2/NC(=O)NC2=O)cc(Br)c1OCc1ccc(C(=O)O)cc1`, -4.44% (inactive); that for `CN1C(=O)S/C(=C\c2ccccc2OCc2ccc(C(=O)O)cc2)C1=O`, 2.95% (inactive). Take `Cc1cccc(C(=O)OCC(=O)Nc2c(C)n(C)n(-c3ccccc3)c2=O)c1O`: the inhibition is -4.38% (inactive). For the molecule `N#Cc1ccc(NC(=O)c2sc3cc(C(F)(F)F)cnc3c2-c2cccs2)cc1`, the inhibition was -3.46% (inactive). For `CC(C)CN(C(=O)c1ccc(N2CCCC2=O)cc1)C1CCS(=O)(=O)C1` (configuration not stated), the inhibition was 2.16% (inactive). On the same count and under the same terms, the result for `COc1ccc(N(C(=O)c2ccco2)C(C(=O)NC2CCCC2)c2ccc(OC)c(OC)c2)cc1` (configuration not stated) reads -4.04% (inactive); that for `N#Cc1ccc2ccn(CC(=O)NCc3ccco3)c2c1`, -5.46% (inactive). For `O=C(CCn1cnc2ccccc2c1=O)Nc1ccc(Cl)c(Cl)c1`, the inhibition was 1.31% (inactive). Same read-out and setting: the result for `CCOc1ccccc1/C=C\c1nc(O)c([N+](=O)[O-])c(=O)[nH]1` reads 5.29% (inactive); that for `O=C(COc1ccccc1/C=C\c1nc(O)c([N+](=O)[O-])c(=O)[nH]1)Nc1ccccc1`, 2.19% (inactive). Same read-out and setting: the result for `COc1cccc(/C=N/Nc2ccc([N+](=O)[O-])cc2)c1O` reads -38.8% (inactive). With `COc1cccc(/C=C/c2ccccn2)c1O`, the inhibition is -0.77% (inactive). The same measure, in the same setting: as for `CCCCCCSc1cc(-c2nc3cc(C)ccn3c2NC2CCCCC2)ccc1OC`, the figure is -8.81% (inactive). Same read-out and setting: as for `O=C(c1ccc(Cn2c(=O)[nH]c3ccsc3c2=O)cc1)N1CCN(c2ccccc2)CC1`, the figure is -1.16% (inactive); as for `COc1ccc(CN(C)C(=O)c2cccc(NS(=O)(=O)c3ccccc3)c2)c(OC)c1`, 0.32% (inactive); as for `O=C(CN(c1ccc(F)cc1)S(=O)(=O)c1ccccc1)NC1CCCCCC1`, 0% (inactive). With `Cc1ccc(/C=C/c2nc3sc(C(=O)O)c(C)c3c(=O)[nH]2)cc1[N+](=O)[O-]`, the inhibition was -2.44% (inactive). The same measure, in the same setting: the result for `COc1cccc(CNC(=O)Cn2ccc3cc(S(=O)(=O)N4CCCC4)ccc32)c1` reads -0.45% (inactive); that for `COc1ccc(N(C(=O)Cn2nnc(-c3ccc(Cl)cc3)n2)C(C(=O)NCC2CCCO2)c2ccncc2)cc1` (configuration not stated), -2.22% (inactive). As to `CCOC(=O)c1nn(-c2ccccc2)c(=O)c2c(N)scc12`, the inhibition is 7.81% (inactive). For the molecule `COc1ccc(/C=N/NC(=O)c2nn(-c3ccccc3)c(=O)c3c(N)scc23)cc1`, the inhibition was 50% (inactive).

In the case of `CCOC(=O)c1nn(-c2ccc(C)cc2)c(=O)c2c(N)scc12`, the inhibition was 12.4% (inactive).

On to `COc1ccc(/C=N/NC(=O)c2nn(-c3ccc(Cl)cc3)c(=O)c3c(N)scc23)cc1`, for which the inhibition was 65.9% (inactive). Also, the inhibition under setting [1] stood at 10.3%.

Turning to `Cc1ccc2c(c1)NC(=O)c1cccnc1N2`, the inhibition was -0.54% (inactive). As for `Cc1nnc(SC(C)C(=O)N(C)C2CCCCC2)n1N` (configuration not stated), the inhibition is -0.37% (inactive).

For the molecule `CCOc1cc(C(=O)NCCC(=O)N2CCC3(CC2)NCCc2[nH]cnc23)cc(OCC)c1OCC`, the inhibition is -6.21% (inactive). Turning to `CCCCN1CC[C@H]2C=CC[C@@H](C(=O)N3CCN(c4ccccc4)CC3)[C@H]2C1=O`, the inhibition was -5.46% (inactive).

The record behind these values is PubChem BioAssay AID588689 (Southern Research Specialized Biocontainment Screening …, 2011).
